NOMO-1 viab – NOMO-1 AML cell viability reduction, primary screen, STK33 inhibitor project, CellTiter-Glo luminescence | NOMO-1 AML viability, 72 h | inhibition, % (test concentration not listed) | actives 7.5% (n = 37,000); in the data active = inhibition above about 80%; inconclusive = no clear call, values can overlap the other calls
MITF inh – inhibitors of MITF, primary screen, MITF inhibitor project, cell-based, luminescence. TRPM1 promoter luciferase, 24 h. inhibition, % (concentration not given with the values). actives 0.28% (n = 37,000). AID 2240, 2010; in the data active = inhibition above about 85%; inconclusive = no clear call, values can overlap the other calls; inactive = below about 68%;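 note: human melanocyte line stably carrying TRPM1 promoter luciferase reporter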
Hedgehog inh – Hedgehog pathway signaling inhibitors, primary screen, luminescence, Shh-LIGHT2 cells, Gli-luciferase; inhibition, % (test concentration not listed); actives 2.1% (n = 22,000); Shh-LIGHT2 Gli-luciferase reporter, 30 h;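 active = mean inhibition across valid replicates above about 65%, limit read from the data; inconclusive = mean under the limit, yet half or more replicates past it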;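 note: pathway switched on by Shh-conditioned medium diluted 1 in 25 in low serum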
* marks the source's active call; other numbers are inactive results; ? = inconclusive; nt = no result shown. In the library only some 7.9% were active in any assay of this set; here they are far more common.

SMILES	NOMO-1 viab	MITF inh	Hedgehog inh
CCc1c(C)sc(NC(=S)Nc2cnccn2)c1C(=O)OC	27	-17	nt
C[C@H](CO)N1C[C@H](C)[C@H](CN(C)CC2CCCCC2)Oc2c(NC(=O)CCCCCC(=O)Nc3ccccc3N)cccc2C1=O	63	10	nt
COC(=O)COc1ccc(NC(=O)c2ccc(OC)c([N+](=O)[O-])c2)cc1	121*	0	nt
C[C@@H]1CCCCO[C@H](CN(C)CC2CCCCC2)[C@@H](C)CN([C@H](C)CO)C(=O)c2cc(NC(=O)Nc3cccc4ccccc34)ccc2O1	128*	1	30
C[C@H](CO)N1C[C@H](C)[C@H](CN(C)C(=O)Nc2ccc(F)cc2)Oc2ccc(NC(=O)Cc3ccccc3)cc2C1=O	20	-14	-5
COc1ccc(C(=O)c2ccccc2)cc1	-14	-19	nt
C[C@@H]1CN([C@@H](C)CO)C(=O)c2cccc(NC(=O)Nc3cccc4ccccc34)c2O[C@H]1CN(C)C(=O)NC1CCCCC1	44	35	32
C[C@H](CO)N1C[C@H](C)[C@@H](CN(C)Cc2ccc3c(c2)OCO3)Oc2c(NC(=O)Nc3cccc4ccccc34)cccc2C1=O	?	18	25
CCN(CC)CCNc1ncnc2c1sc1nc(N3CCCC3)c3c(c12)CC(C)(C)OC3	113*	-23	nt
C[C@@H]1CN([C@@H](C)CO)C(=O)c2cc(NC(=O)C3CC3)ccc2O[C@@H]1CN(C)S(=O)(=O)c1ccc(Cl)cc1	4	2	4
COc1ccc(S(=O)(=O)N(C)CC(=O)Nc2ccc(I)cc2)cc1OC	11	9	nt
COc1cc(NC(=O)c2ccccc2)c(OC)cc1NC(=O)COc1ccc(Cl)cc1Cl	45	-8	nt
COc1ccc(C)cc1NC(=O)CN(c1ccc(F)c(Cl)c1)S(C)(=O)=O	-9	-7	nt
O=C(Cn1c2ccccc2n2nc(-c3ccco3)nc12)c1ccccc1	21	20	nt
COc1ccc(OC)c(S(=O)(=O)N2CCC(C(=O)Nc3c(C)cc(C)cc3C)CC2)c1	4	-3	nt
C[C@@H]1CN([C@@H](C)CO)C(=O)c2cccc(NC(=O)Nc3ccc(C(F)(F)F)cc3)c2O[C@H]1CN(C)Cc1ccc(C(F)(F)F)cc1	116*	48	-32
O=C1NN=C(c2ccccc2)/C1=C1\OC(c2ccccc2)=CS1	139*	37	31
CCN(CC)CC(O)Cn1c(C)c(-c2ccccc2)c2cc([N+](=O)[O-])ccc21 (stereo not given)	94*	-49	nt
Cc1ccc(S(=O)(=O)N(C)C[C@@H]2Oc3ccc(NC(=O)Nc4ccc(C(F)(F)F)cc4)cc3CC(=O)N([C@@H](C)CO)C[C@@H]2C)cc1	115*	46	43
CCOc1ccc(C)cc1S(=O)(=O)Nc1cccnc1	44	-7	nt
Cc1nn(C(C)(C)C)c(OC(=O)c2ccc(Cl)cc2)c1S(=O)(=O)c1ccccc1	121*	30	nt
CC(C(=O)Nc1ccc(F)c(F)c1)N(c1ccc(Cl)cc1)S(C)(=O)=O (stereo not given)	51	32	nt
COC(=O)c1ccccc1NC(=O)CNC(=O)c1cccs1	-25	4	nt
CS(=O)(=O)N(CC(=O)Nc1cc(C(F)(F)F)ccc1Cl)c1cccc([N+](=O)[O-])c1	31	-5	nt
Cc1noc(C)c1NC(=O)N(C)C[C@@H]1Oc2ccc(N(C)C)cc2CC(=O)N([C@@H](C)CO)C[C@@H]1C	-6	-13	-28
SMILES	NOMO-1 viab	MITF inh	Hedgehog inh
COc1cc(CC(CO)C(CO)Cc2cc(OC)c(O)c(-c3cc(CC(CO)C(CO)Cc4ccc(O)c(OC)c4)cc(OC)c3O)c2)ccc1O (stereo not given)	nt	nt	9
Cc1c(C)c(C)c(C(=O)c2ccccc2C(=O)NCc2cccnc2)c(C)c1C	38	-1	25
Cc1nc2ccccc2n1CC(O)COc1ccc(C(C)C)cc1 (stereo not given)	69	33	nt
C[C@@H]1CN([C@H](C)CO)C(=O)Cc2cc(NC(=O)Nc3ccc4c(c3)OCO4)ccc2O[C@H]1CN(C)S(=O)(=O)c1ccccc1	-5	-6	-8
CNC[C@@H]1Oc2ccc(NC(=O)Nc3ccc4c(c3)OCO4)cc2C(=O)N([C@@H](C)CO)C[C@H]1C	18	-2	nt
O=C(O)CCc1ccc(-c2cccs2)n1-c1cccc(C(F)(F)F)c1	0	9	nt
CCc1cc(-c2n[nH]c(C)c2-c2nc(C)cs2)c(O)cc1OCc1ccc([N+](=O)[O-])cc1	109*	58	nt
Cc1c(CCC(=O)O)c(=O)oc2c(C)c(OCc3c(F)cccc3Cl)ccc12	-7	54	nt
CCOc1ccc(S(=O)(=O)NCCN2CCOCC2)cc1C	20	0	nt
CCN(CC)C(=S)C(=O)Nc1cc(C(F)(F)F)cc(C(F)(F)F)c1	109*	13	57
C[C@@H]1CN([C@@H](C)CO)C(=O)c2cc(NC(=O)Nc3ccc(C(F)(F)F)cc3)ccc2O[C@H]1CN(C)Cc1ccccc1	96*	-16	28
Cc1ccc(S(=O)(=O)N(C)C[C@@H]2Oc3c(NC(=O)Nc4ccc(C(F)(F)F)cc4)cccc3C(=O)N([C@@H](C)CO)C[C@@H]2C)cc1	39	-1	93*
CNC[C@@H]1Oc2ccc(NC(=O)Cn3cnnn3)cc2C(=O)N([C@H](C)CO)C[C@@H]1C	-5	-1	nt
CN(C)c1oc(-c2ccc(Cl)cc2)nc1C#N	27	-1	-1
C[C@@H]1CCCCO[C@@H](CN(C)Cc2ccc(Cl)c(Cl)c2)[C@@H](C)CN([C@H](C)CO)C(=O)c2cc(NS(=O)(=O)c3cccs3)ccc2O1	118*	53	3
COc1ccc(CN(C)C[C@@H]2Oc3ccc(NS(=O)(=O)c4ccc(OC)cc4)cc3C(=O)N([C@H](C)CO)C[C@@H]2C)cc1	8	4	-24
O=C(NCCCN1CCOCC1)c1ccc2nc(-c3ccccc3)c(-c3ccccc3)nc2c1	2	-18	nt
COc1ccc(NC(=O)Nc2ccc3c(c2)C(=O)N([C@H](C)CO)C[C@H](C)[C@@H](CN(C)Cc2ccc4c(c2)OCO4)OCCCC[C@@H](C)O3)cc1	21	-17	7
Cc1ccccc1OCC(=O)Nc1ccc(O)cc1C(=O)O	19	2	nt
COc1ccc(C(=O)N2c3ccccc3CCc3ccccc32)cc1	104*	25	-59
C=CCNC(=O)C1(O)c2ccccc2NC(=O)N1c1ccccc1 (stereo not given)	-26	-7	-17
C[C@H](C[C@@H](O)[C@](C)(O)[C@H]1CC[C@@]2(O)C3=CC(=O)[C@@H]4C[C@@H](O)[C@@H](O)C[C@]4(C)C3CC[C@]12C)C(C)(C)O (stereo not given in full)	17	-2	-2
CCCCC(=O)/C=C/n1c(=S)oc2ccccc21	133*	-5	nt
Nc1cc(OC(=O)c2ccccc2)nn1S(=O)(=O)c1ccccc1	9	-28	40

Screens deposited in PubChem BioAssay by Broad Institute.
